USP8 block: blocks human USP8 ubiquitin-rhodamine cleavage | P40818 | purified USP8, Ub-rhodamine cleavage fluorescence, 30 min | inhibition, % at 20 µM | 4.2% of 47,000 active
OTUD3 block: blocks human OTUD3 ubiquitin-rhodamine cleavage; 0.7% of 47,000 active; AID 1645858; purified OTUD3, Ub-rhodamine fluorescence, 2 h; inhibition, % at 25 µM; Q5T2D3
USP28 inh: inhibitors of human USP28 deubiquitinase; Q96RU2; purified USP28, Ub-rhodamine cleavage fluorescence, 30 min; inhibition, % at 25 µM; 3% of 47,000 active
USP30 block: blocks human USP30 ubiquitin-rhodamine cleavage | Q70CQ3 | purified USP30, Ub-rhodamine cleavage fluorescence | inhibition, % at 25 µM | 5.3% of 47,000 active | AID 1645860
USP17 inh: inhibitors of human USP17 deubiquitinase; purified USP17, Ub-rhodamine cleavage fluorescence, 3 h; inhibition, % at 50 µM; 6.5% of 47,000 active
USP10 block: inhibitors of human USP10 deubiquitinase. AID 1645856. inhibition, % at 20 µM. purified USP10, Ub-rhodamine fluorescence, 60 min. 1.1% of 47,000 active. Q14694
Active calls of the source: *; i = inactive; nt = no result shown. Sampled rows, rich in hits. Any-hit rate of the full collection: about 13%. Rule as the data show it: active = inhibition above about 30%; inactive = the rest.

SMILES	USP8 block	OTUD3 block	USP28 inh	USP30 block	USP17 inh	USP10 block
COCCNC(=O)Cn1c(=O)n(Cc2ccc(C(=O)NCc3ccc(C)cc3)cc2)c(=O)c2ccccc21	19.1	47.5*	84.5*	90.3*	77.2*	26.9
CCOC(=O)Cc1cc(O)cc(O)c1C(=O)CCCCCC(C)O (centres undefined)	-8.0	-2.7	-1.0	-25.7	-17.0	-3.8
CC(OC(=O)c1c2c(nc3ccccc13)CCCC2)C(=O)Nc1ccc(N(C)C)cc1 (centres undefined)	0.0	-18.4	-11.8	-56.1	40.5*	14.2
COc1ccc(CSc2nc3ccncc3n2CC(=O)Nc2ccc(C)cc2C)cc1	28.2	33.7*	70.2*	84.2*	72.1*	26.5
O=C(O)C1CCC(=O)N1Cc1cccs1 (centres undefined)	14.4	5.6	11.2	5.4	14.3	-2.1
O=C(Cc1ccc(Cl)cc1)N1CCN(c2ncnc3c2nnn3Cc2ccccc2)CC1	3.2	8.4	12.0	35.1*	7.3	10.4
COc1cc2cc3c(c(O)c2c(O)c1-c1c(OC)cc2cc4c(c(O)c2c1O)C(=O)OC1CC(C)OC41)C(=O)OC1CC(C)OC31 (centres undefined)	58.2*	-8.4	6.7	-62.3	60.5*	29.5
O=C(Cn1cccc1-c1nnc(C2CC2)o1)Nc1cccc(F)c1	0.1	-3.1	-0.5	-8.2	32.3*	-0.7
N#Cc1ccccc1Cn1c(=O)n(CCCCC(=O)NCc2ccco2)c(=O)c2ccccc21	6.0	12.8	1.9	-16.3	51.2*	6.1
O=C(NC1CCS(=O)(=O)C1)c1ccc(N2CCOc3ccc(Cl)cc32)s1 (centres undefined)	-8.0	0.7	5.8	0.8	39.9*	-4.4
O=C(COc1nsnc1N1CCOCC1)Nc1ccc(F)c(F)c1	-21.7	2.4	13.4	56.9*	2.8	0.8
CCOc1ccc(N2Cc3ccc(OC)c(OC)c3C2=O)cc1	0.0	5.9	2.3	22.1	38.3*	0.0
O=C(Nc1cccc(C(F)(F)F)c1)c1nn(C2CCS(=O)(=O)C2)c2c1CCCC2 (centres undefined)	-1.1	1.5	1.4	30.8*	10.2	-2.1
Clc1ccc2nc3c(c(Nc4[nH]ncc4-c4ccccc4)c2c1)CCC3	11.4	14.4	12.8	16.5	19.4	3.8
COc1ccc(-c2nc(Cn3nnc(C(=O)Nc4ccc(C)cc4C)c3N)c(C)o2)cc1	25.4	12.6	6.9	57.2*	28.9	-6.7
COC1=C(C)C(C)(O)c2[nH]c3ccccc3c2C1=O (centres undefined)	0.0	0.6	6.0	-3.6	41.6*	-2.8
Cc1ccc(NC(=O)Cn2c(C)cc(-c3nc(C4CC4)no3)c2C)c(F)c1	-21.2	-41.8	-17.4	-123.9	-28.5	-2.3
Cc1cccc(OCC(=O)NCC(c2ccc(C)o2)N2CCCCC2)c1 (centres undefined)	-1.3	-1.4	-18.7	-10.4	-14.7	-0.7
Cc1ccc(-c2nnn(CC(=O)N(c3ccccc3C)C(C(=O)NC3CCCC3)c3ccncc3)n2)o1 (centres undefined)	-19.1	-51.5	-46.3	-207.1	41.0*	-4.6
O=C(c1ccccc1)N1C[C@@H]2CCN(c3cccnc3)C[C@@H]2C1	-61.0	4.5	-3.2	-16.9	-7.5	-3.3
O=C(O)c1ccc2c(=O)nc3c(-c4cccc(F)c4)n[nH]n3c2c1	0.9	0.0	0.8	0.1	-10.3	2.6
CN(C)S(=O)(=O)c1cccc(C(=O)OCc2ccccc2C#N)c1	-0.9	8.3	35.6*	21.7	-0.5	0.3
COc1ccc2c(c1)OC[C@@H](C)N(S(=O)(=O)c1ccc(F)cc1)[C@@H]2C	-1.3	-3.6	-12.4	29.6	-3.8	0.7
Cc1ccc2c(c1)-c1c(c(C(=O)N3CCN(c4ccccc4)CC3)nn1C)CS2	-239.1	-202.9	-260.0	i	-193.5	-11.6
O=C(c1ccc2n[nH]nc2c1)N1CCN(S(=O)(=O)c2ccc3c(c2)OCCO3)CC1	19.4	7.0	9.6	1.5	20.7	3.3
SMILES	USP8 block	OTUD3 block	USP28 inh	USP30 block	USP17 inh	USP10 block
C=C1CCC[C@]2(C)C[C@H]3OC(=O)C(CNCCc4ccc(F)cc4)[C@H]3CC12 (some centres undefined)	5.4	-2.8	-10.9	26.3	-13.3	6.3
CSc1nnnn1-c1ccc(C(=O)Nc2cccc(F)c2)cc1	2.0	-3.8	-7.0	-22.6	16.5	3.2
COc1cccc(CC2(Cc3cccc(OC)c3)C(=O)N(Cc3ccccn3)C(=O)c3ccccc32)c1	27.1	25.6	7.9	35.9*	21.3	2.5
COC(=O)C1CCN(Cc2cc(=O)oc3cc(OC)ccc23)CC1	7.5	-0.3	-1.1	-0.1	0.5	1.5
CCCCNC(=O)c1cc2cn(C3CC3)cc2s1	78.3*	-28.3	-20.7	-127.8	40.5*	-4.5
COc1c(-c2ccccc2)c2ccccc2[nH]c1=O	6.5	-0.8	-0.4	6.0	1.4	4.4
Cn1cc(NC(=O)Nc2cccc(C(F)(F)F)c2)c2ccccc2c1=O	97.2*	88.4*	61.5*	78.3*	97.5*	68.0*
CCCn1nnc2cc(-c3noc(CNC(=O)c4cccs4)n3)ccc21	4.6	5.7	15.6	15.2	33.3*	-1.2
Cc1ccc(N(C(=O)CCCC(=O)Nc2ccccn2)C(C(=O)NC2CCCC2)c2ccc(F)cc2)c(C)c1 (centres undefined)	0.2	11.6	0.8	9.2	15.8	-2.8
Cn1c(=O)c2c(-c3cccc(F)c3)c(Nc3ccccc3)oc2n(C)c1=O	-9.6	2.3	39.1*	15.3	-4.9	10.4
Cc1cc(C)n(-c2nc3ccccc3nc2NCCc2ccc(Cl)cc2)n1	0.0	2.0	-2.0	-11.7	-9.6	-1.6
COc1ccc(C(=O)CSc2nnc(-c3cccnc3)n2-c2ccccc2)cc1	7.9	8.3	-0.2	51.7*	41.6*	1.4
CC1CCC(Nc2ncnc3c2CN(C2CCNC2)C(=O)CN3C)CC1 (centres undefined)	-128.2	12.9	18.3	2.6	-19.6	-1.6
Cc1ccc(-c2c[nH]cc2C(=O)c2ccc(Br)cc2)cc1	5.9	0.2	-2.8	5.3	0.8	1.4
CC(=O)N1CCc2cc(S(=O)(=O)NC(C(=O)Nc3nc4ccc(C)cc4s3)C(C)C)ccc21 (centres undefined)	30.5*	11.7	0.2	1.9	6.5	16.2
COCc1cc(C)nc2sc3c(c12)NC(c1ccc(NC(C)=O)cc1)N(Cc1ccccc1)C3=O (centres undefined)	18.8	3.7	6.1	71.7*	53.0*	-5.3
COCCNC(=O)Cn1c(=O)n(Cc2ccccc2)c(=O)c2c3c(sc21)CCC3	14.3	20.0	17.3	58.6*	29.3	0.0
Cc1cc(/C=C2\C(=N)N3N=CSC3=NC2=O)c(C)n1-c1cccc(F)c1	-12.9	-36.9	-51.7	-156.7	-29.0	9.3
CCC(C)NC(=O)c1c(O)c2cccc3c2n(c1=O)CC3 (centres undefined)	53.2*	13.9	13.4	25.3	11.0	2.1

Source: PubChem BioAssay
